Unmarked numbers belong to inactive results. Records with an inconclusive call do not appear. The source made the active and inactive calls. Unless noted, calls come from the whole dose curve; as a rule, active = well fitted curve in the direction sought with a large enough effect in the repeat runs; inconclusive = weak or mixed curves; inactive = no such curve, though single readings can be large; an effect the other way counts as inactive or inconclusive.

A short description of assay [1]: A CellTox Green Cytotoxicity Assay to monitor cytotoxicity in HepG2 cells - 0 hour (AID 1224882). Note: nearly all actives have a fitted effect of over 35% in size. The method, boiled down:
(§1)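 Read-out is fluorescence of a cyanine dye excluded from live cells that stains DNA of dead HepG2 cells, with signal proportional to cytotoxicity. Plates were read at 0, 8, 16, 24, 32 and 40 h after compound addition.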

A short description of assay [2]: A CellTox Green Cytotoxicity Assay to monitor cytotoxicity in HepG2 cells - 32 hour (AID 1224883). Note: nearly all actives have a fitted effect of over 50% in size. The gist of the method: as §1
The nature of assay [3]: A CellTox Green Cytotoxicity Assay to monitor cytotoxicity in HEK293 cells - 8 hour (AID 1224884). Note: nearly all actives have a fitted effect of over 35% in size. The method, boiled down:
(§2)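 Nonlytic real-time cytotoxicity: HEK293 + CellTox Green reagent plated, 5 h preincubation, pintool compound addition (23 nL in DMSO), 37 C for 40 h, fluorescence measured at successive time points.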

The nature of assay [4]: qHTS RealTime-Glo MT Cell Viability Assay in HepG2 cells - 16 hour (AID 1224885). Note: nearly all actives have a fitted effect of over 50% in size. The gist of the method:
(§3)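 Cells + NanoLuc/prosubstrate dispensed (600 cells/well) → 5 h at 37 C/5% CO2 → compounds in DMSO transferred → 40 h incubation at 37 C, luminescence read at 0, 8, 16, 24, 32, 40 h.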

Assay [5] is described as follows: qHTS RealTime-Glo MT Cell Viability Assay in HEK293 cells - 24 hour (AID 1224886). Note: top concentration of the series differs between compounds; nearly all actives have a fitted effect of over 50% in size. The gist of the method: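 Tox21 10K qHTS, HEK293, 600 cells/well, RealTime-Glo reagent co-dispensed with cells; 5 h preincubation, compound by pintool, 37 C, luminescence at 0–40 h.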
Assay [6] can be described thus: qHTS RealTime-Glo MT Cell Viability Assay in HEK293 cells - 8 hour (AID 1224887). Note: top concentration of the series differs between compounds; nearly all actives have a fitted effect of over 50% in size. The gist of the method: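 Cells were seeded together with NanoLuc luciferase and a prosubstrate that viable cells reduce to a luciferase substrate. After a 5 h incubation at 37 C/5% CO2, compounds were added and luminescence was measured repeatedly during 40 h of treatment.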
Assay [7] in a line: A CellTox Green Cytotoxicity Assay to monitor cytotoxicity in HEK293 cells - 16 hour (AID 1224888). Note: nearly all actives have a fitted effect of over 35% in size. The gist of the method:
as §2

Assay [8] is described as follows: qHTS RealTime-Glo MT Cell Viability Assay in HepG2 cells - 0 hour (AID 1224889). Note: nearly all actives have a fitted effect of over 50% in size. The method, boiled down:
as §3

Assay [9] can be described thus: A CellTox Green Cytotoxicity Assay to monitor cytotoxicity in HepG2 cells - 8 hour (AID 1224890). Note: nearly all actives have a fitted effect of over 45% in size. The gist of the method:
as §1

Assay [10] can be described thus: qHTS assay to identify small molecule antagonists of the androgen receptor (AR) signaling pathway using the MDA cell line in the presence of 0.5 nM R1881 - cell viability counter screen (AID 1259242). Note: nearly all actives have a fitted effect of over 45% in size. The gist of the method: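 Counter screen for cytotoxicity run in the same wells as the AR antagonist reporter screen: MDA-kb2 cells were treated 16 hr with test compounds and 0.5 nM R1881, then live-cell protease activity was measured by fluorescence.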

The target in assay [11] is Androgen receptor (Homo sapiens) (UniProt P10275). Description: qHTS assay to identify small molecule antagonists of the androgen receptor (AR) signaling pathway using the MDA cell line in the presence of 0.5 nM R1881 (AID 1259243). Note: nearly all actives have a fitted effect of over 50% in size. The method, boiled down:
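Luciferase luminescence is the read-out: compounds are tested for suppressing 0.5 nM R1881-driven MMTV reporter activity in MDA-kb2 cells after 16 hr at 37C.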

Assay [12] addresses Estrogen receptor (Homo sapiens) (UniProt P03372). In words: qHTS assay to identify small molecule antagonists of the estrogen receptor alpha (ER-alpha) signaling pathway using the BG1 cell line in the presence of 0.1 nM 17-beta-estradiol (AID 1259244). Note: nearly all actives have a fitted effect of over 50% in size. The method, boiled down: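 Cells: VM7Luc4E2, endogenous ER-alpha, 4x ERE-luc stable. Pre-culture 5 d, phenol red-free, charcoal-stripped FBS. Plated 24 h, compound + E2 0.1 nM final, 22 h 37C/5% CO2. Readout ONE-Glo luminescence.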

The nature of assay [13]: qHTS assay to identify small molecule HDAC inhibitors (AID 1259364). Note: top concentration of the series differs between compounds; nearly all actives have a fitted effect of over 45% in size. The method, boiled down: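 Luminescence from a cell-permeant luminogenic class I/II HDAC substrate reports endogenous deacetylase activity in intact HCT-116 cells treated with compounds for 2 h.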
A short description of assay [14]: qHTS assay to identify small molecule HDAC inhibitors - cell viability counter screen (AID 1259365). The method, boiled down:
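Cytotoxicity was gauged in wild-type HCT-116 cells after a brief 2hr treatment with DMSO-dissolved compounds at 37C and 5% CO2, using CellTiter-Glo luminescence developed for 30min at room temperature.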

Assay [15] in a line: qHTS assay to identify small molecule agonists of the sonic hedgehog signaling (Shh) pathway - cell viability counter screen (AID 1259366). Note: nearly all actives have a fitted effect of over 50% in size. The gist of the method: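 Stable Gli1-Luc NIH/3T3 clone, 2,000 cells/well. Compound exposure 24hr at 37C. Read-out: CellTiter-Fluor fluorescence.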
Assay [16] is described as follows: qHTS assay to identify small molecule antagonists of the sonic hedgehog signaling (Shh) pathway - cell viability counter screen (AID 1259367). Note: nearly all actives have a fitted effect of over 55% in size. The gist of the method:
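Using CellTiter-Fluor, viability of Gli1-Luc reporter 3T3 cells is read by fluorescence in the wells used for the Shh luciferase assay. Treatment lasts 23 hr with conditioned medium, then reagent 1 hr at 37C.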

Assay [17] can be described thus: qHTS assay to identify small molecule agonists of the sonic hedgehog signaling (Shh) pathway (AID 1259368; calls by dose curve;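 note: NIH/3T3-derived 3T3Gli1-Luc cells carrying a stable Gli1-driven firefly luciferase reporter; series mostly up to about 92 µM; nearly all actives have a fitted effect of over 15% in size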). The method, boiled down: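 3T3Gli1-Luc (NIH/3T3 clone, stable Gli1-Luc); 4 hr pre-incubation, then cpd in DMSO 24 hr, 37 C/5% CO2; luciferase reagent 30 min RT; luminescence.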
A short description of assay [18]: qHTS assay to identify small molecule antagonists of the sonic hedgehog signaling (Shh) pathway (AID 1259369; calls by dose curve; note: nearly all actives have a fitted effect of over 45% in size; note: potency is the fitted concentration of half-maximal effect). The method, boiled down:
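3T3Gli1-Luc, conditioned-medium-stimulated, 24hr cpd, 37C/5% CO2; Gli1-driven firefly Luc luminescence after 30min RT with luciferase reagent. Cells plated 4hr before cpd.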

Assay [19] can be described thus: qHTS assay to identify small molecule antagonists of the estrogen receptor alpha (ER-alpha) signaling pathway using the BG1 cell line in the presence of 0.1 nM 17-beta-estradiol - cell viability counter screen (AID 1259241). Note: nearly all actives have a fitted effect of over 40% in size. The method, boiled down:
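Viability in VM7Luc4E2 cells after 22 hr compound exposure under 0.1 nM 17beta-estradiol stimulation, by CellTiter-Fluor.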

Assay [20] in a line: qHTS assay to identify small molecule phospholipidosis (PLD) inducers (AID 1259344; active = well fitted curve in the direction sought with a large enough effect; an effect the other way counts as inactive or inconclusive). The method, boiled down: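 Fluorescent phospholipid staining (LipidTOX Red) measured by automated microscopy in fixed HepG2 cells after 24 h treatment; nuclei counterstained with Hoechst 33342; amiodarone as reference inducer.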

Sequence of Androgen receptor (Homo sapiens) (P10275 whole entry, looked up): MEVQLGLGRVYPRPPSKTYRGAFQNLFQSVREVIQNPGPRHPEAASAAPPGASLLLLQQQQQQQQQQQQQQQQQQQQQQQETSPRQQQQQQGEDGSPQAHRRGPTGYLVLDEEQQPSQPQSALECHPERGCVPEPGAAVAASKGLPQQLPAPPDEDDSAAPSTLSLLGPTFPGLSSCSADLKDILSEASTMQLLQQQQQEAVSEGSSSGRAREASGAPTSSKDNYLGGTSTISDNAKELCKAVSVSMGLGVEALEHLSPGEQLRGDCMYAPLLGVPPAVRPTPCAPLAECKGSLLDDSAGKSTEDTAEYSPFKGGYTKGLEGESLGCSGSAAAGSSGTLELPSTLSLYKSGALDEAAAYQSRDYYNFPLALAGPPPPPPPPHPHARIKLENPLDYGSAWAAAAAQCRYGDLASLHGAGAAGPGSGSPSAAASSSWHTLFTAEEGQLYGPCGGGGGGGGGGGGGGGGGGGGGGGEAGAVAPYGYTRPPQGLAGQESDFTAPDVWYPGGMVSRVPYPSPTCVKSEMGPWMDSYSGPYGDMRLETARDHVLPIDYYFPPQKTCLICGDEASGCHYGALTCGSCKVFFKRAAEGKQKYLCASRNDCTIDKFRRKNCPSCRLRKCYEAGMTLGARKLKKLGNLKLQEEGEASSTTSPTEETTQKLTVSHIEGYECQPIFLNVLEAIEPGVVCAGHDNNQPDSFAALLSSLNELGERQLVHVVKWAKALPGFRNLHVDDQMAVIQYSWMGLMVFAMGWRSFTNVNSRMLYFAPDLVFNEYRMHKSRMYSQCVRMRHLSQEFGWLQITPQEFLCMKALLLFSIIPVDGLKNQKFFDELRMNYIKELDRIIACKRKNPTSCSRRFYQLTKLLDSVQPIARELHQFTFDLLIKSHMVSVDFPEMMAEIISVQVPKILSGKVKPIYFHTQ
Sequence of Estrogen receptor (Homo sapiens) (P03372 whole entry, looked up): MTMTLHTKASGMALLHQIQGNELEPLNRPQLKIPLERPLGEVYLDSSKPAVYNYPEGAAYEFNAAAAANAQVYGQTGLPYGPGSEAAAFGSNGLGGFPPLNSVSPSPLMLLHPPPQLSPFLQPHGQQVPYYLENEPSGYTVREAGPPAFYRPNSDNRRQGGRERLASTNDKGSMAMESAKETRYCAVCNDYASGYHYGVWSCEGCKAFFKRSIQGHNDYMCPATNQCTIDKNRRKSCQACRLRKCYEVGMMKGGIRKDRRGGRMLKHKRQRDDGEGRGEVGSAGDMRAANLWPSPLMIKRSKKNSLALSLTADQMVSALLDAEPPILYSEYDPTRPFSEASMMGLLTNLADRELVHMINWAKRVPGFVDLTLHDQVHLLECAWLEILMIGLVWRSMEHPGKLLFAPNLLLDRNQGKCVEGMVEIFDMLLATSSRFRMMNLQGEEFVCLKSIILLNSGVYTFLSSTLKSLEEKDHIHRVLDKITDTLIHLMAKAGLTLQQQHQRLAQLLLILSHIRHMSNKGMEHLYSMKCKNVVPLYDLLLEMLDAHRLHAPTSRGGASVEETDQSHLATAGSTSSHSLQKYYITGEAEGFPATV

`CC1=NN(c2cccc(S(=O)(=O)O)c2)C(=O)C1`: the Potency entry in [1], in [2], in [5], in [6], in [8] and in assay [11] was “inactive” in each case. In addition, the Potency entry in assay [13], in assay [15], in [16] and in [18] was “inactive” in each case. Further, the compound was classed as inactive in assay [3], in assay [4], in assay [7], in assay [9], in assay [10] and in assay [12]. The compound was classed as inactive in assay [14] and in assay [17].
As for `CCCCCCC#CC(=O)OC`, the Potency entry in assay [1], in assay [2], in assay [5], in [6], in [8] and in [13] was “inactive” in each case. For the same compound, the Potency result in assay [15] and in assay [18] was “inactive” throughout. In addition, the compound was called inactive in assay [3], in assay [4], in assay [7], in [9], in assay [19] and in assay [10]. Moreover, the call in [14] and in [17] was inactive.
Regarding `CC(C)CC(C)(N)C#N` (centres undefined), the Potency result in [1], in assay [2], in assay [5], in assay [6], in assay [8] and in assay [13] was “inactive” throughout. In addition, the Potency result in assay [15] and in assay [18] was “inactive” each time. Also, the outcome in assay [3], in [4], in assay [7], in assay [9], in [19] and in assay [10] was inactive. For the same compound, the result in assay [14] and in assay [17] was inactive.
With `CC[N+](CC)(CC(=O)Nc1c(C)cccc1C)Cc1ccccc1` (tested in a mixture with another compound), the Potency entry in [1], in assay [2], in [5], in [6], in [8] and in assay [13] was “inactive” each time. For the same compound, the Potency entry in [15], in [16] and in [18] was “inactive” throughout. Besides, the result in assay [3], in [4], in assay [7], in assay [9], in assay [10] and in [14] was inactive. For the same compound, the call in assay [17] was inactive.
Consider `CC(=O)Nc1ccc(OCC(O)CNC(C)C)cc1` (centres undefined), for which the Potency result in [1], in assay [2], in assay [5], in assay [8], in assay [13] and in assay [15] was “inactive” in each case. Also, the Potency entry in assay [16] and in assay [18] was “inactive” each time. In addition, the outcome in [3], in assay [4], in assay [7], in [9], in assay [19] and in [10] was inactive. The outcome in [20], in assay [14] and in assay [17] was inactive.
Take `CCCCOCCOC(=O)CCCCCCCCC(=O)OCCOCCCC`: the Potency result in assay [1], in assay [2], in assay [5], in assay [6], in assay [8] and in [13] was “inactive” in each case. For the same compound, in assay [15], the Potency result was “inactive”. Besides, the call in assay [3], in [4], in assay [7], in assay [9], in assay [19] and in [10] was inactive. In addition, in assay [17], the result was inactive. The Potency in [18] is 30.6 µM (active).
Take `O=C(O)CC(C(=O)O)S(=O)(=O)O` (centres undefined): the Potency result in [1], in assay [2], in assay [5], in assay [6], in [8] and in [13] was “inactive” each time. For the same compound, the Potency result in [15] and in assay [16] was “inactive” each time. The compound was classed as inactive in assay [3], in assay [4], in [7], in assay [9], in assay [10] and in assay [12]. Moreover, the result in assay [14] and in assay [17] was inactive. In addition, the Potency in assay [18] is 30.6 µM (active).
With `CNCCO`, the Potency result in assay [1], in assay [2], in assay [5], in assay [6], in assay [8] and in [13] was “inactive” in each case. Moreover, the Potency entry in assay [15], in [16] and in assay [18] was “inactive” in each case. In addition, the compound was called inactive in assay [3], in assay [4], in [7], in assay [9], in assay [19] and in assay [10]. Besides, the compound was called inactive in [17].
Take `Cc1nc2ccc(CN(C)c3ccc(C(=O)N[C@@H](CCC(=O)O)C(=O)O)s3)cc2c(=O)[nH]1`: the Potency result in assay [1], in assay [2], in assay [5], in [6], in [8] and in assay [11] was “inactive” throughout. Moreover, the Potency result in assay [13], in assay [15], in assay [16] and in assay [18] was “inactive” in each case. The compound was classed as inactive in assay [3], in [4], in [9], in [19], in assay [10] and in assay [20]. In addition, the result in assay [14] and in assay [17] was inactive.

These data come from PubChem BioAssay (Tox21).
